Test results from PubChem BioAssay.
The source made the active and inactive calls.

Assays:
[1] = E. coli DRC41 culture turbidity changes, primary screen, E. coli filamentation inducer project, strain DRC41, OD650, 48 h (AID 1152);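 further: E. coli MC1000 strain DRC41 lacking acrAB efflux pump and sulA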; conditions: E. coli DRC41 (acrAB sulA), higher = more signal, called active from +8 up or from −8 down
[2] = small-molecule binders of probe aLefty1, primary screen, biochemical, small-molecule microarray, 635/667 nm fluorescence (AID 1153); conditions: higher = more signal;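 further: score merges spot fluorescence with signal-to-noise ratio from the scanned slide images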
[3] = PSAC antagonists in infected red cells, primary screen, cell-based, P. falciparum Indochina, OD700, 1 h (AID 1154); conditions: P. falciparum Indochina infected RBC osmotic lysis, higher = more signal, called active from +8 up or from −8 down
[4] = PSAC antagonists in infected red cells, primary screen, cell-based, P. falciparum Indochina, OD700, 2 h (AID 1155);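 further: lysis reports solute entry through the parasite surface anion channel PSAC; channel blockers reduce lysis of infected cells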; conditions: P. falciparum Indochina infected erythrocytes, osmotic lysis OD700; higher = more signal, called active from +8 up or from −8 down
[5] = osmotic lysis modulators in infected erythrocytes, primary screen, PSAC antagonist project, cell-based, P. falciparum Indochina, OD700, 3 h (AID 1156); conditions: higher = more signal, called active from +8 up or from −8 down
[6] = PSAC antagonists in infected red cells, primary screen, cell-based, P. falciparum Indochina, OD700, 18 h (AID 1157); conditions: P. falciparum Indochina infected erythrocytes, osmotic lysis OD700, 18 h; higher = more signal, called active from +8 up or from −8 down
[7] = modulators of S6 phosphorylation in cells, primary screen, cell-based, A549, cytoblot, luminescence, serum-stimulated (AID 1158); conditions: A549 phospho-S6 cytoblot, 5 h, higher = more signal;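 further: serum-stimulated A549 lung adenocarcinoma cells; signal is phosphorylated S6 detected by cytoblot immunostaining with HRP secondary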
[8] = target: NADPH oxidase 2 (Homo sapiens) (UniProt P04839); experiment: NOX2-dependent H2O2 signal modulators, primary screen, NOX inhibitor project, cell-based, HEK293-NOX2, PMA-stimulated, Amplex Red fluorescence (AID 1159); conditions: 45 min, higher = more signal, called active from +8 up or from −8 down; further: test concentration not given here
Chain of NADPH oxidase 2 (Homo sapiens) (P04839 whole entry, looked up): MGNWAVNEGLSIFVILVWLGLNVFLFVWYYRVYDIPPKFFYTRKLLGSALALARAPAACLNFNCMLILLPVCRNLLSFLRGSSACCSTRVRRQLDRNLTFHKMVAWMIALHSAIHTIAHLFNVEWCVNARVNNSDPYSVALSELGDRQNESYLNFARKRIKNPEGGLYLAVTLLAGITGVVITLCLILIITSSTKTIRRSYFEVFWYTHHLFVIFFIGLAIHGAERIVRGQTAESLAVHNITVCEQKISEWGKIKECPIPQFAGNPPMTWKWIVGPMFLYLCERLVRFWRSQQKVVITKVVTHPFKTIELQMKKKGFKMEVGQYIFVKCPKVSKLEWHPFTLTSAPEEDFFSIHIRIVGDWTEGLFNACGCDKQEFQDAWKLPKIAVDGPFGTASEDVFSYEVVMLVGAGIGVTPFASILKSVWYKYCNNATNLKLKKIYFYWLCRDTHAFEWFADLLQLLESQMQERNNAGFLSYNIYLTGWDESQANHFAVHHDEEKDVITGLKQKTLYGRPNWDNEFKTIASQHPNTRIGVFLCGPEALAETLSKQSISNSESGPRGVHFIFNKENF

[9] = target: NADPH oxidase 4 (Homo sapiens) (UniProt Q9NPH5); experiment: NOX4-dependent H2O2 signal modulators, primary screen, NOX inhibitor project, cell-based, HEK293-NOX4, tetracycline-induced, Amplex Red fluorescence (AID 1160); conditions: 45 min, higher = more signal, called active from +8 up or from −8 down
Chain of NADPH oxidase 4 (Homo sapiens) (Q9NPH5 whole entry, looked up): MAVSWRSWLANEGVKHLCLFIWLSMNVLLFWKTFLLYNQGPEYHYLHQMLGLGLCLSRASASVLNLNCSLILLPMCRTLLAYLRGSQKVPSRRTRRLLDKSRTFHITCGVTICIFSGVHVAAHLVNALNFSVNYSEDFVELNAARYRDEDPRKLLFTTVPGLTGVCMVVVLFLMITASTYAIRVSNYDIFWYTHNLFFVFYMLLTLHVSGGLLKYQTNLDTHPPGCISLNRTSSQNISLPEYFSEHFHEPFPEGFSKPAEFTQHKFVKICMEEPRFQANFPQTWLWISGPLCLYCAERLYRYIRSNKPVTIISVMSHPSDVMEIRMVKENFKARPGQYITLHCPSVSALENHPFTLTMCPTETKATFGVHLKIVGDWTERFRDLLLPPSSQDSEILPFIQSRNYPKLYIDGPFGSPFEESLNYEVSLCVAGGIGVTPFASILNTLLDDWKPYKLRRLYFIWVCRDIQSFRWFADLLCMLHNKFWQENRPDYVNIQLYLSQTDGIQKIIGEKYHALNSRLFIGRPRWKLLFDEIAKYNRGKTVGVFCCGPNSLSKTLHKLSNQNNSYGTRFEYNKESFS

[10] = target: NADPH oxidase 5 (Homo sapiens) (UniProt Q96PH1); experiment: NOX5-dependent H2O2 signal modulators, primary screen, NOX inhibitor project, cell-based, HEK293-NOX5, Amplex Red fluorescence (AID 1161); conditions: HEK293-NOX5, ionomycin, 45 min, higher = more signal
Chain of NADPH oxidase 5 (Homo sapiens) (Q96PH1 whole entry, looked up): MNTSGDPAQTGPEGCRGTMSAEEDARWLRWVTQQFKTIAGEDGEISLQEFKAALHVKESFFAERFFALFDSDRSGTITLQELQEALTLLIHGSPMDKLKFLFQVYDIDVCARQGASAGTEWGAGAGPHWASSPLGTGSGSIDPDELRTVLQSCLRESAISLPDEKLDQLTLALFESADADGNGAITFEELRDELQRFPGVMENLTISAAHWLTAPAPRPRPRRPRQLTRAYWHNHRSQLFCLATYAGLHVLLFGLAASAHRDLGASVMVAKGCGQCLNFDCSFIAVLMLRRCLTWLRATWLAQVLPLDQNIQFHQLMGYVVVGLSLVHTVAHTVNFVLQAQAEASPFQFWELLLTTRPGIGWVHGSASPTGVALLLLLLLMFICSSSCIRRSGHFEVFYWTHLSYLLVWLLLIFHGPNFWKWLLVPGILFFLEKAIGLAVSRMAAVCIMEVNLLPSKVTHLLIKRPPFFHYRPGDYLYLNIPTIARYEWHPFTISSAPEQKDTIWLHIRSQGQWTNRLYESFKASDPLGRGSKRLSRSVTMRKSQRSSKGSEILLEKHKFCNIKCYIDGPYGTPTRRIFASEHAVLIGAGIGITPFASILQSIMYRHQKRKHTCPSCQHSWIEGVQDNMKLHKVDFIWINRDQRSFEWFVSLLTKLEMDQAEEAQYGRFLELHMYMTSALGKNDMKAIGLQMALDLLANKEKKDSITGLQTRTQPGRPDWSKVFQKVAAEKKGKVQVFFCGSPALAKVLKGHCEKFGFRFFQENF

| SMILES | z-score [1] | composite z-score [2] | z-score [3] | z-score [4] | z-score [5] | z-score [6] | z-score [7] | z-score [8] | z-score [9] | z-score [10] |
| --- | --- | --- | --- | --- | --- | --- | --- | --- | --- | --- |
| CCc1cccc(NC(=O)O[C@H]2[C@H](OC(=O)Nc3ccccc3)[C@@H](OC(=O)Nc3ccccc3)[C@@H](OC)O[C@@H]2CO)c1 | 0.172 (inactive) | 0.424 | 5.28 (inactive) | 1.13 (inactive) | -0.298 (inactive) | 0.667 (inactive) | 0.211 | -6.71 (inactive) | -1.24 (inactive) | -2.35 |
| Cc1cc(C)c(C(O)C2C=CC3C(=O)N(C)C(=O)C3N2N2CCCCC2)c(C)c1 (stereo not given) | -1.06 (inactive) | 0.554 | -0.245 (inactive) | 0.827 (inactive) | -0.285 (inactive) | 1.12 (inactive) | -1.01 | -0.669 (inactive) | 0.167 (inactive) | -1.23 |
| COCCCNC(=O)[C@@H]1c2ccccc2C(=O)N(CC23CC4CC(CC(C4)C2)C3)[C@H]1c1ccc(CO)cc1 | -0.162 (inactive) | 0.276 | 4.59 (inactive) | -0.14 (inactive) | 3.38 (inactive) | -0.877 (inactive) | 2.61 | -1.24 (inactive) | -2.34 (inactive) | -4.2 |
| N#Cc1ccc(NN2C(C(O)c3ccc(I)cc3)C=CC3C(=O)N(c4ccccc4)C(=O)C32)cc1 (stereo not given) | -1.95 (inactive) | 0.526 | 9.81 (active) | 3.64 (inactive) | -1.43 (inactive) | 2.57 (inactive) | -0.484 | -2.64 (inactive) | -4.46 (inactive) | -2.48 |
| CC/C=C/C(=O)N(C[C@@H]1CCCO1)[C@@H]1CC(C(=O)NCCO)=C[C@H](Oc2c(I)cc(CO)cc2OC)[C@H]1O | 1.24 (inactive) | 0.135 | 1.05 (inactive) | -0.433 (inactive) | 1.31 (inactive) | -1.48 (inactive) | 1.98 | -0.425 (inactive) | 1.5 (inactive) | 1.2 |
| C=CCNC(=O)[C@H]1[C@@H]2C(=O)O[C@@H](c3ccccc3)[C@@H](c3ccccc3)N2[C@@H](c2ccccc2OCCO)[C@]12C(=O)N(C(=O)OCCOC)c1ccc(C#CCC(C(=O)OC)C(=O)OC)cc12 | 2.88 (inactive) | 0.042 | 2.93 (inactive) | -0.183 (inactive) | 0.824 (inactive) | -2.13 (inactive) | 2.23 | 0.819 (inactive) | 0.0202 (inactive) | 0.521 |
| COc1ccc(CCN2C(=O)[C@@]3(c4ccc([N+](=O)[O-])cc4)CC(=O)N(CC45CC6CC(CC(C6)C4)C5)[C@@H]3c3ccc(CO)cc32)cc1 | 0.683 (inactive) | 0.585 | 1.39 (inactive) | 0.77 (inactive) | 0.393 (inactive) | 0.427 (inactive) | -0.385 | -0.447 (inactive) | -0.968 (inactive) | 1.43 |
| COc1ccc([Si](C)(C)[C@@H]2[C@@H](CC(=O)N(CCO)Cc3ccccc3)O[C@]3(C(=O)N(Cc4cccc(N5CCC5=O)c4)c4ccccc43)[C@H]2C)cc1 | 0.557 (inactive) | 0.122 | 3.67 (inactive) | 1.49 (inactive) | 0.0319 (inactive) | 1.19 (inactive) | 1.61 | 1.34 (inactive) | 1.48 (inactive) | 3.23 |
| CC1CC/C=C\[C@H]2OC34C=CCN(Cn5nnc6ccccc65)C(=O)[C@H]3N(C(C)CO)C(=O)[C@@H]4C2C(=O)O1 (stereo not given in full) | 0.0838 (inactive) | -0.204 | 2.25 (inactive) | 0.974 (inactive) | 1.03 (inactive) | 0.477 (inactive) | 0.0801 | 0.963 (inactive) | 0.173 (inactive) | 1.79 |
| CC(C)[Si]1(C(C)C)O[C@@H](c2ccccc2)c2cc(C3CC3)nc(-c3ccc(Oc4ccccc4)cc3)c21 | 2.17 (inactive) | -0.0011 | 0.835 (inactive) | -0.0994 (inactive) | 1.08 (inactive) | -0.812 (inactive) | -0.164 | 1.06 (inactive) | 0.86 (inactive) | 0.456 |
| COCCOC(=O)N1C(=O)[C@@]2(c3cc(C#CC4=CCCCC4)ccc31)[C@H](c1ccc(O)cc1)N1[C@H](c3ccccc3)[C@H](c3ccccc3)OC(=O)[C@H]1[C@@H]2C(=O)N1CCCCCCC1 | 1.65 (inactive) | 1.49 | -0.138 (inactive) | -0.321 (inactive) | -0.52 (inactive) | 0.389 (inactive) | -0.137 | 1.06 (inactive) | 0.325 (inactive) | 1.53 |
| CCN1C(C)=C(C(=O)OC)[C@@H](c2ccccc2)N2C(=O)[C@](O)(C(=O)OC)[C@@H](c3ccccc3)C(C(C)=O)=C12 | -0.461 (inactive) | -0.0111 | 2.31 (inactive) | 0.414 (inactive) | 0.291 (inactive) | 0.0714 (inactive) | 3.95 | -0.211 (inactive) | -0.585 (inactive) | 1.35 |
| CO[C@H]1COC(=O)[C@H](Cc2ccccc2)NC(=O)CC=C[C@@H](C)[C@H](OC)COC(=O)CC=C[C@@H]1C | 0.284 (inactive) | -0.0241 | -0.144 (inactive) | -1.22 (inactive) | -1 (inactive) | -1.27 (inactive) | 0.501 | -3.05 (inactive) | 0.103 (inactive) | 0.784 |
| CCC#CCN(Cc1ccccc1Br)[C@H](/C=C/c1ccccc1)[C@@H](O)Cc1ccccc1 | 0.625 (inactive) | -0.0035 | 1.79 (inactive) | 1.15 (inactive) | -0.696 (inactive) | 0.475 (inactive) | -0.218 | -0.267 (inactive) | 0.0785 (inactive) | -0.41 |
| CN1C(=O)C2C=CC(C(O)C3CC=CCC3)N(Nc3ccccc3)C2C1=O (stereo not given) | -1.08 (inactive) | 0.346 | 0.756 (inactive) | 0.0735 (inactive) | -0.139 (inactive) | 0.459 (inactive) | -0.879 | -1.81 (inactive) | -3.23 (inactive) | -3.05 |
| NC(=O)[C@H]1[C@@H]2C(=O)O[C@@H](c3ccccc3)[C@@H](c3ccccc3)N2[C@@H](c2ccc(O)cc2)[C@]12C(=O)Nc1ccc(C#CCCO)cc12 | -0.331 (inactive) | -0.0559 | 5.17 (inactive) | 0.92 (inactive) | 0.696 (inactive) | 0.442 (inactive) | -0.289 | 0.482 (inactive) | -0.661 (inactive) | 0.563 |
| C[C@H]1COC(=O)[C@@H]2CCCN2C(=O)[C@@H](C)COC(=O)[C@@H]2CCCN2C1=O | 0.407 (inactive) | -0.147 | -0.0889 (inactive) | 0.0593 (inactive) | 0.425 (inactive) | -0.187 (inactive) | 0.33 | 0.764 (inactive) | 0.382 (inactive) | -0.406 |
| CO[C@H]1COC(=O)CC=C[C@H](C)[C@@H](OC)COC(=O)CC=C[C@@H]1C | 1.32 (inactive) | 0.0962 | 1.35 (inactive) | 0.636 (inactive) | 0.357 (inactive) | 0.254 (inactive) | 1.26 | 0.59 (inactive) | 1.19 (inactive) | 0.435 |
| Cc1ccc([C@@H]2CC=C(C(=O)O)[C@H](c3ccccc3)N2S(=O)(=O)c2ccc(C)cc2)cc1 | -1.17 (inactive) | 1 | 1.83 (inactive) | 0.929 (inactive) | 0.692 (inactive) | 0.708 (inactive) | -0.256 | 0.489 (inactive) | -1.2 (inactive) | -0.96 |
| O=C1O[C@H](c2ccccc2)[C@H](c2ccccc2)N2[C@H]1[C@@H](C(=O)Nc1nc3ccccc3s1)[C@]1(C(=O)Nc3ccc(C#CC4(O)CCCCCC4)cc31)[C@H]2c1ccc(O)cc1 | -1.07 (inactive) | 0.308 | 0.797 (inactive) | 1.57 (inactive) | 0.315 (inactive) | 1.38 (inactive) | -0.0907 | 1.03 (inactive) | -0.14 (inactive) | 0.842 |
| COCCOC(=O)N1C(=O)[C@@]2(c3cc(C#CCNC(N)=O)ccc31)[C@H](C(=O)N1CCCCCCC1)[C@H]1C(=O)O[C@H](c3ccccc3)[C@H](c3ccccc3)N1[C@@H]2c1ccccc1OCCO | -0.332 (inactive) | 1.28 | 1.17 (inactive) | 1.53 (inactive) | 0.926 (inactive) | 0.927 (inactive) | 0.344 | 1.66 (inactive) | 0.683 (inactive) | 0.357 |
| O=C1c2ccccc2[C@](Cc2ccccc2I)(C(=O)O)[C@H](c2ccc(CO)cc2)N1C1CCCCC1 | 2.84 (inactive) | 0.138 | 3.72 (inactive) | 0.525 (inactive) | 0.974 (inactive) | -0.339 (inactive) | 2.86 | 1.06 (inactive) | -0.737 (inactive) | -0.473 |
| COC(=O)[C@@]1(Cc2ccccc2)[C@H]2c3cc(C(=O)N4CCCC4)n(CCN4CNCC4=O)c3C[C@H]2CN1C(=O)c1ccccc1 | -1.1 (inactive) | 0.0176 | -0.469 (inactive) | -1.05 (inactive) | 0.423 (inactive) | -1.63 (inactive) | 0.212 | 0.122 (inactive) | 1.61 (inactive) | 0.595 |
| C=C(C(=O)CC[C@H](OC(=O)c1ccccc1-c1ccccc1C(=O)O)c1ccc(CO)o1)C(C)C | -0.748 (inactive) | 0.0026 | 2.22 (inactive) | 0.36 (inactive) | 1.19 (inactive) | 0.233 (inactive) | 0.124 | -0.162 (inactive) | -0.621 (inactive) | -0.867 |
| CCCC=C(CCC)[C@@H](NS(=O)(=O)c1cccc(C(F)(F)F)c1)c1ccc(C(=O)OC)cc1 | -0.77 (inactive) | 1.6 | -0.82 (inactive) | -0.868 (inactive) | -0.723 (inactive) | -1.41 (inactive) | 0.213 | 0.139 (inactive) | 0.449 (inactive) | 1.87 |
